Holding throughout (parameters): scale not given: direction of the effect not stated beside the values
For test [1], the target named is Protein translocase subunit SecA (Escherichia coli (strain K12)) (UniProt P10408). In words: Assay to Identify E. coli SecA ATPase Inhibitors. The format is functional. The settings on record: 30 µM.
Test [2] concerns the target T1, Ubiquitin-activating enzyme e1, putative (Leishmania donovani (strain BPK282A1)) (UniProt E9BSI1).
T1 sequence (whole entry): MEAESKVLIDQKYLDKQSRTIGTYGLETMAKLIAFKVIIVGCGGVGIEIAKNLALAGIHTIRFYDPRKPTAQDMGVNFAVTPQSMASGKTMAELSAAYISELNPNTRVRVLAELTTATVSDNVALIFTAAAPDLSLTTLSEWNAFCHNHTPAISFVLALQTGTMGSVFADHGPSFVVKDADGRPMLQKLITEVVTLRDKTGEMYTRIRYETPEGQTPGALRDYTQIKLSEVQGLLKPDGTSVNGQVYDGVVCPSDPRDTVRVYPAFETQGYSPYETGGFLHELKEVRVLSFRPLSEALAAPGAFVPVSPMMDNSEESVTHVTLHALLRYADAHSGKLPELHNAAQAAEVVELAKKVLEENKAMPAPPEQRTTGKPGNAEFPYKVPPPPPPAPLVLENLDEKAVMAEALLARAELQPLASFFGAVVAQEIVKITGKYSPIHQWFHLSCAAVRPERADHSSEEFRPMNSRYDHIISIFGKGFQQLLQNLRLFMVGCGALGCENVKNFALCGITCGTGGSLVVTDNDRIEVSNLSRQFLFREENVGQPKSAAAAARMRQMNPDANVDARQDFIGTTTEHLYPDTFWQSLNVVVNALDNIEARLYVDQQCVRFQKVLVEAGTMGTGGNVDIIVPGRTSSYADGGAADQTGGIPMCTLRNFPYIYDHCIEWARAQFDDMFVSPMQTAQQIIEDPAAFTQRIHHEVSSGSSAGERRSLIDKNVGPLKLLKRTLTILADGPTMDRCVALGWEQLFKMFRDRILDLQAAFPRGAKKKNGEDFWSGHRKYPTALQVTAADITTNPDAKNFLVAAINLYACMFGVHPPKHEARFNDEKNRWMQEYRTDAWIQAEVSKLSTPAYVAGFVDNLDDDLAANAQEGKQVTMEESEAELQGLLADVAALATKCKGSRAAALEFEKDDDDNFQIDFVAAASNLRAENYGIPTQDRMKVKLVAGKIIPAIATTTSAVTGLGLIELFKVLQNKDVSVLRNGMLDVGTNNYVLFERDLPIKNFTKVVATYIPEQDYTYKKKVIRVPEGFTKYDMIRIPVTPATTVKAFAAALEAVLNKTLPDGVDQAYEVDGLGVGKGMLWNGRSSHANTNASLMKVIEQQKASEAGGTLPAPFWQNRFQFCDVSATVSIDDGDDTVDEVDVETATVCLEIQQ
The test can be described thus: Leishmania donovani Ubiquitin Activating Enzyme (LdE1). Particulars: 30 µM. In kind it is functional.

The target in test [3] is AMP-activated protein kinase, AMPK (Homo sapiens) (UniProt P54646+O43741+P54619+Q9UGJ0+Q9Y478+Q13131+Q9UGI9). The test can be described thus: AMP-dependent Kinase enzyme assay. An in vitro enzyme assay that detects ADP turnover that is directly proportional to AMPK activity. This uses naive AMPK that is activated during the assay with MK-8722. The format is functional. Particulars: 30 µM.

Test [4] has as its target Sialic acid-binding Ig-like lectin 9 (Homo sapiens) (UniProt Q9Y336). In words: Hs-Siglec9 ALPHAscreen SOP 20170721. Particulars: 10 µM. (In Alpha technology, singlet oxygen from a donor bead excites a nearby acceptor bead.)
The next test relates to Trypanosoma cruzi. The test can be described thus: Trypanosoma cruzi phosphomannomutase and mannose-1-phosphate guanylyltransferase assay. The format is functional. The settings on record: 10 µM.
Test [5] has as its target T2, Arginase-2, mitochondrial (Homo sapiens) (UniProt P78540).
T2 sequence (whole entry): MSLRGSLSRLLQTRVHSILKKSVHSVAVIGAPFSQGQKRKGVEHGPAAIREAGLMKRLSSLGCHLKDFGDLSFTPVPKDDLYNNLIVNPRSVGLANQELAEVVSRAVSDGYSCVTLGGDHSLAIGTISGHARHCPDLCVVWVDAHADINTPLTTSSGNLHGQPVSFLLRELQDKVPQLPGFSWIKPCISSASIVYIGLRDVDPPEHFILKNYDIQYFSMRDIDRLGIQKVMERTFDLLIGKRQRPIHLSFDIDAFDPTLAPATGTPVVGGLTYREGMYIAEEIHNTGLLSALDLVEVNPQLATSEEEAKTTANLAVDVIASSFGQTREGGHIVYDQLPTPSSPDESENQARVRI
The test can be described thus: in vitro enzyme assay to detect the production of urea directly proportional to the activity of Arginase II. Further: in the data most compounds retested in dose-response had high values. In kind it is functional. The settings on record: 33.3 µM.

The target of test [6] is T3, Proteasome subunit beta (Trypanosoma cruzi) (UniProt O96673).
T3 sequence (whole entry): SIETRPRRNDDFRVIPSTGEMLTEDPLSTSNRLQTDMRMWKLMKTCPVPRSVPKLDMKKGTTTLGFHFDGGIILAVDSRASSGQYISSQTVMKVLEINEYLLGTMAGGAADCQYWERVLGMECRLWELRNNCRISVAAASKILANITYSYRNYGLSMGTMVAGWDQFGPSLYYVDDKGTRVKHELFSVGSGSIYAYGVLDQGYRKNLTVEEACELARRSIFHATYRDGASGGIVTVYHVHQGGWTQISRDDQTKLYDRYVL
The test can be described thus: Trypanosoma cruzi proteasome chymotrypsin-like activity (TcProtChymo) assay. Further: in the data most compounds retested in dose-response had high values. In kind it is functional. Particulars: 9.37 µM.

The species entered for a further test is Homo sapiens. The test can be described thus: To identify inhibition of the IFN signalling (Jak-Stat) pathway via expression of an eGFP reporter gene under the control of an IFN-stimulated response element (ISRE) containing MxA promoter. Particulars: 30 µM. In kind it is functional.
For test [7], the target named is T4, Tyrosyl-tRNA synthetase, putative (Trypanosoma cruzi (strain CL Brener)) (UniProt Q4DSP6).
T4 sequence (whole entry): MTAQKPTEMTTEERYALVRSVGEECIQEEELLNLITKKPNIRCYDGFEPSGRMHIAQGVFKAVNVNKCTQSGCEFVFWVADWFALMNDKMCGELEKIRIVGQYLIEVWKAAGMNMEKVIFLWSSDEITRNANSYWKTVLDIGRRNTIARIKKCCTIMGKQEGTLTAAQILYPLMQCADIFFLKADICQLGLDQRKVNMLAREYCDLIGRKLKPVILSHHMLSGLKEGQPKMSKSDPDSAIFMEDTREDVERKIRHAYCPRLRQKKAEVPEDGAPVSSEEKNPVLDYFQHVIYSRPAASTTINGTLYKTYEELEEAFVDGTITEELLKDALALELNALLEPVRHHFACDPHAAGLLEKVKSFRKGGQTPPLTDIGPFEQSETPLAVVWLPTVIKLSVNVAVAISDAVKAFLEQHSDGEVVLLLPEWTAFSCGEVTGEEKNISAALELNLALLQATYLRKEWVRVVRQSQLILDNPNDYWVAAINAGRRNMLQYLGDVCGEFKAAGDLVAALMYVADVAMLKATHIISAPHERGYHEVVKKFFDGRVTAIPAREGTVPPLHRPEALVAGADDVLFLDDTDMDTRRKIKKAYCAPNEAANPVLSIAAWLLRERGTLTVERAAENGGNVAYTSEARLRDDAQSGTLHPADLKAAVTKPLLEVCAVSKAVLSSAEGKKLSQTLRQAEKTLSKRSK
The test can be described thus: Trypanosoma cruzi tyrosyl tRNA synthetase (TcYRS) _High Tyrosine SOP. Further: in the data most compounds retested in dose-response had high values. The format is functional. The settings on record: 30 µM.

For test [8], the target named is T4, Tyrosyl-tRNA synthetase, putative (Trypanosoma cruzi (strain CL Brener)). In words: Trypanosoma cruzi tyrosyl tRNA synthetase (TcYRS) SOP. The format is functional. The settings on record: 30 µM.
The target in test [9] is Chromo domain-containing protein 1 (Saccharomyces cerevisiae (strain ATCC 204508 / S288c) (Baker's yeast)) (UniProt P32657). In words: ScCHD-1 Enzyme Inhibition Assay. Further: in the data most compounds retested in dose-response had high values. In kind it is functional. Particulars: 30 µM.

The structures appear in SMILES notation. For some of these results: Potency and affinity values are given separately.

Sialic acid-binding Ig-like lectin 9 (Homo sapiens), sequence (Q9Y336 whole entry): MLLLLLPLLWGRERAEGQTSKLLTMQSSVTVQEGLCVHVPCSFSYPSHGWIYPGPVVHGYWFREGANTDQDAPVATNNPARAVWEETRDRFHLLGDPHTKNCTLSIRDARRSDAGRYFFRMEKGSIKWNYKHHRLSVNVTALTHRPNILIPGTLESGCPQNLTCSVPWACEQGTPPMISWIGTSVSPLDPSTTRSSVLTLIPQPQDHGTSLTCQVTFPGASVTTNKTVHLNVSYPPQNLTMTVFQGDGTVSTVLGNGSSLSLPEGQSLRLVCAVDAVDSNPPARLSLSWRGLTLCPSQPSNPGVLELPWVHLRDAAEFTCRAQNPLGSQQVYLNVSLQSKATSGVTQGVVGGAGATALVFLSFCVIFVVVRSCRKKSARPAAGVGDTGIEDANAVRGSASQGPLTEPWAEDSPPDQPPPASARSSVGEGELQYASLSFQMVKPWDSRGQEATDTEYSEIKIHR
Chromo domain-containing protein 1 (Saccharomyces cerevisiae (strain ATCC 204508 / S288c) (Baker's yeast)), sequence (P32657 whole entry, the tested form may be a part): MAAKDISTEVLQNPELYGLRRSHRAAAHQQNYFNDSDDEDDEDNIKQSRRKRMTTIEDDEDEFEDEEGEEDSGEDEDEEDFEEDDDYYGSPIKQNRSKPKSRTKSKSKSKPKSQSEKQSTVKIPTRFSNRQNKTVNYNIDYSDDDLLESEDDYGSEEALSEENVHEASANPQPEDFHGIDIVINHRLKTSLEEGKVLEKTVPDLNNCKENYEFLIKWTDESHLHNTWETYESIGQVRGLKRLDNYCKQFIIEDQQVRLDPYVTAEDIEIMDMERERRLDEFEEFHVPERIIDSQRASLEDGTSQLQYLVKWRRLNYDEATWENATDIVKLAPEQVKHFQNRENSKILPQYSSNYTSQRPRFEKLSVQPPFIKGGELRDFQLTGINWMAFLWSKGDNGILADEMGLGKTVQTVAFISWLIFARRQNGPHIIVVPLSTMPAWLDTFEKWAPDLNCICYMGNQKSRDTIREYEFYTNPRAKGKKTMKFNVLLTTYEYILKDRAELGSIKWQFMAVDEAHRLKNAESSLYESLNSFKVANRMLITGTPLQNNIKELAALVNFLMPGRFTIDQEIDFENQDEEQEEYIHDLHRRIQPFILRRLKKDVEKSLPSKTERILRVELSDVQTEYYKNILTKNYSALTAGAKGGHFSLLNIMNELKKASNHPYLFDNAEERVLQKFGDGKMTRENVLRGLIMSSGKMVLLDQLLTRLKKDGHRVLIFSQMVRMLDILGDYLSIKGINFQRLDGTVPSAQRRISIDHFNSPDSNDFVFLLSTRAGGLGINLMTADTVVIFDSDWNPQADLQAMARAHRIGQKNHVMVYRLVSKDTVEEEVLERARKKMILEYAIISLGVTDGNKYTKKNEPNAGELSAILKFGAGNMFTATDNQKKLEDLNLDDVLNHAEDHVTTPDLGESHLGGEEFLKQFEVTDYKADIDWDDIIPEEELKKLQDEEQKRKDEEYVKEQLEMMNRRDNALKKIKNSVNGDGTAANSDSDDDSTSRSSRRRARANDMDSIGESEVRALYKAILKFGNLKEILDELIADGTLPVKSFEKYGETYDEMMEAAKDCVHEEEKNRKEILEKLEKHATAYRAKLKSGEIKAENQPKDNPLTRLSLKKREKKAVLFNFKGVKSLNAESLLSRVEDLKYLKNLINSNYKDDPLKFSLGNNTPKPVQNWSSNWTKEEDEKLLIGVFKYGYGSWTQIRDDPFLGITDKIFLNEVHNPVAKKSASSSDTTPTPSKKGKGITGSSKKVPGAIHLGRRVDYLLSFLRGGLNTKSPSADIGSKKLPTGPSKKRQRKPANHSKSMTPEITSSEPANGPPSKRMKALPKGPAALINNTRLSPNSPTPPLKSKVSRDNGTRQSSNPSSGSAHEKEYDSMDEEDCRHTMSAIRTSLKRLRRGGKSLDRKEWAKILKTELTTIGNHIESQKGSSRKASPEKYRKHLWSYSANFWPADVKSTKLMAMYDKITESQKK
Protein translocase subunit SecA (Escherichia coli (strain K12)), sequence (P10408 whole entry): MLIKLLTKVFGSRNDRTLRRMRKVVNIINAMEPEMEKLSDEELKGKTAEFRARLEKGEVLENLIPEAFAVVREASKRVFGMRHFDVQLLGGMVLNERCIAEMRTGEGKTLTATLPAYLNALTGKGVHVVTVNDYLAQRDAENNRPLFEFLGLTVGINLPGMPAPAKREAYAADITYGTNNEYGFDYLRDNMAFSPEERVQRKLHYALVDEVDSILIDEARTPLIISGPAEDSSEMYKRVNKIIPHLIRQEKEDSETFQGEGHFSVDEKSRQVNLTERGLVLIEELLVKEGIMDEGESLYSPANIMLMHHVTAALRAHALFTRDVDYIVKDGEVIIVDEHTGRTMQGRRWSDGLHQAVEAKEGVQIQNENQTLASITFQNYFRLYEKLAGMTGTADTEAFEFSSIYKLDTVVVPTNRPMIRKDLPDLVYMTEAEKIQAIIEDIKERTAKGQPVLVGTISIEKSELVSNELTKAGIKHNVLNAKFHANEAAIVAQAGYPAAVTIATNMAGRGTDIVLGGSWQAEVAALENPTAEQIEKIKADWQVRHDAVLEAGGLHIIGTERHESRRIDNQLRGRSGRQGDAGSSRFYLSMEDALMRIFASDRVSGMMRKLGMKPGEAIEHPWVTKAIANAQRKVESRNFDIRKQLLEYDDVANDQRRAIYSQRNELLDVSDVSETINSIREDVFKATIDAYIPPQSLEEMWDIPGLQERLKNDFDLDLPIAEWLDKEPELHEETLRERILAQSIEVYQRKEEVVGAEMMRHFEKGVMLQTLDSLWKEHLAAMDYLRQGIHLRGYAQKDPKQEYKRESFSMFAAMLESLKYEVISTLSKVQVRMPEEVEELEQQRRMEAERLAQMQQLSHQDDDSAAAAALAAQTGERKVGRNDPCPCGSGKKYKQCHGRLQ

Take `CCN(C(=O)COC)C(c1cccnc1)c1cc(C)cc(C)c1` (stereo not drawn): the Percent Effect in test [1] is 0.0465%; in test [2], 2.74%; in test [3], 4.88%; in test [4] it was 27.6%; with Trypanosoma cruzi, -11.3%; in [5] it was 1.6%. In addition, the Percent Effect is 12.9% in test [6]; 22.9% in the test filed under Homo sapiens; -2.08% in test [7]; -8.64% in [8]; -2.33% in [9].
For `COc1cc2nc(C)n(CC(=O)NCCCN(C)C)c(=O)c2cc1OC`, the Percent Effect was -0.823% in test [1]; 20% in test [2]; -6.34% in [3]; -3.21% in test [4]; 4.13% with Trypanosoma cruzi; -2.99% in test [5]. In addition, the Percent Effect in test [6] was 17.4%; in the test listed under Homo sapiens it was 12.2%; in [7], 6.35%; in [8], 15.4%; in [9], -9.62%.
With `CN1CCC(Oc2ccc(NC(=O)c3cccc(Cl)c3)cc2)CC1`, the Percent Effect in [1] is -5.92%; in test [2], 0%; in test [3] it was 6.08%; in [4], 4.72%; with Trypanosoma cruzi, 3.05%; in test [5], 19.3%. Further, the Percent Effect was 10.2% in test [6]; 12.9% in the test listed under Homo sapiens; -5.38% in test [7]; 1.24% in test [8]; -3.75% in test [9].
As for `COc1ccc(C2=CCN(C(=O)CN(C)CC(N)=O)CC2)cc1`, the Percent Effect in [1] is -1.62%; in test [2] it was 5.06%; in test [3], 0.216%; in [4] it was -0.305%; in the test on Trypanosoma cruzi, -19.4%; in test [5], 6.46%. In addition, the Percent Effect in [6] was 9.42%; in the test listed under Homo sapiens, 16.9%; in test [7], 3.45%; in [8], 8.86%; in test [9], -6.22%.
On to `Fc1ccc(OCc2noc(CN3CCc4cncnc4C3)n2)cc1`, for which the Percent Effect was -0.114% in [1]; 13.2% in [2]; -14.5% in test [3]; 2.94% in test [4]; 2.26% in the test with Trypanosoma cruzi; -29.5% in test [5]. Also, the Percent Effect in test [6] was 18.1%; in the test filed under Homo sapiens, 1.44%; in [7], 31.9%; in [8] it was 21.9%; in test [9], -2.74%.
As for `c1cnc(NCc2ncn3c2CN(Cc2cccnc2)CCC3)nc1`, the Percent Effect in test [1] is -0.478%; in test [2], 2.7%; in test [3], 0.693%; in test [4], -4.85%; in the test with Trypanosoma cruzi, -2.15%; in test [5] it was 1.25%. Also, the Percent Effect in test [6] was 8.03%; in the test filed under Homo sapiens, 2.98%; in [7], 8.91%; in test [8], 8.54%; in test [9], -0.718%.
In the case of `O=C(CN1CCC(c2ccnn2CCO)CC1)NCC1CC1`, the Percent Effect in [1] is -2.3%; in test [2], 17.7%; in test [3] it was -5.47%; in test [4], 0.194%; in the test on Trypanosoma cruzi, 2.36%; in test [5] it was 0.76%. In addition, the Percent Effect was 6.96% in test [6]; -2.19% in the test listed under Homo sapiens; 8.37% in test [7]; 29.1% in test [8]; -5.59% in test [9].
On to `CC(C)CNC(=O)c1c(-n2cnnn2)sc2c1CCC2`, for which the Percent Effect in test [1] is -4.85%; in test [2] it was 13.2%; in test [3], 3.3%; in test [4], 0.76%; in the test on Trypanosoma cruzi it was 0.0974%; in [5] it was 0%. The Percent Effect in test [6] was 10.4%; in the test filed under Homo sapiens, -15.7%; in [7], 2.13%; in test [8] it was 15.6%; in [9], -4.29%.
